In the supplement of paper PMC11417369:
Over roughly 25,000 sequences, “ln(normalized median fluorescence intensity)” has its median near 6.7; the highest 2% begin near 10. This excerpt belongs to a sample that is enriched for the highest values.

system: PfHDP1 homeodomain (GST-tagged); test: gcPBM binding intensity (ln(normalized median fluorescence intensity)); higher = stronger DNA binding
Method in brief: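 DNA-binding domains from P. falciparum, fused to GST and produced in E. coli, were put on an Agilent 4 × 180k double-stranded probe array for 1 h in 1× PBS holding 1% milk, 0.2 mg/ml BSA, 0.5% salmon testes DNA and 0.03% Triton X-100. Probes were primer-extended, 36 bp long and drawn from intergenic genomic regions, with negative controls included. After Alexa488 anti-GST antibody detection and a 488 nm scan, binding intensity was set as the highest Masliner-normalised natural-log median intensity across replicate spots of either probe orientation.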

Sequence | gcPBM binding intensity (ln)
TCTTATTAAAATATTTATATAGGTAATCACAATATT [GTGCAC_negctrl_site568] | 6.37
AATGTATATATGTAATGTACATATATAATGTATATA [XGTACX_site6510] | 6.6
TATATGAAATATTATGCACACAATATATAATATGAT [CACACA_site936] | 10.2
ATATTTAAAAATATAGTGCAATTATTCTAATGTGTT | 8.89
TATTTTTGTATATATTTATTCTTATTTTACAGGAAA [TGCATGCA_negctrl_site472] | 6.22
TAAATATATATATATTGTACAAAACAAATGTGAATT [XGTACX_site696] | 7.1
ACTAAAAAATATATATGTACATAATAATATATTATT [XGTACX_site1260] | 6.66
CGCGAACATACATACACACACATATTTATATAGGTA [CACACA_site6241] | 6.69
ATTATATATAAACACACACACATGCATGCACATATA [CACACA_site4237] | 10.5
TACATATATTATTGCACACATATAAAATACCCCCAA [CACACA_site3895] | 10.8
AAAATAAATAAATACACACACACGAATATATATATA [CACACA_site1683] | 8.57
ATTATATATATTTATGCACACAAAATATATTATATA [CACACA_site9244] | 10.1
TCACTTTTTATTAAATGTACATGCTTTCATTTTCAT [XGTACX_site8139] | 6.78
TTTTTCTTTCTCTATTGTACACATGGAAACACATAA [XGTACX_site4601] | 7.56
CACACGCACAGACACACACACACACGGATATAAATA [CACACA_site6301] | 7.76
ACATAAATAAATTAATGTACATATATATTTGTATAT [XGTACX_site3160] | 6.32
AATATATTGCACCATTGGACCTGAATAATTCTTCCA [CACACA_negctrl_site1071] | 11.4
TTTTTTTTTATGTGCACACAAAAGATGCTTATATTT [CACACA_site2348] | 11.2
AAAATTTAATATAATGCACACATAAAAAAAAAAAAA [CACACA_site7923] | 10.4
TTCATATAATTATATACATGCATAAATTCTAAGTAA [TGCATGCA_site622] | 6.78
GCTAAAAGTATATGCACACACATATATATGCACATA [CACACA_site1635] | 11
TATATTGCAAAAAGTACACACATAAATAAATACATA [CACACA_site6589] | 9.04

Sequence | gcPBM binding intensity (ln)
GTGTGCAAAAATTGTTGTACATTATATATAAAAAAA [XGTACX_site3246] | 10.6
GTATATCACACATTTGCATGTTGTCAATAGTTTATC [TGCATGCA_site134] | 6.93
AATAATATTAACACACGTACAAAAGCAAACAACCAA [XGTACX_site7410] | 7.16
CCATAAAAAGGATACACACACACACCGACATATATA [CACACA_site4653] | 6.89
AATCAAAGTAATTTAACACACAATTTTAATACTGTT [CACACA_site7169] | 6.23
GTTCTAATATATTGCACACGTAAAAATATAGGTAAT [CACACA_site886] | 10.6
TAAAAATTGCACAGAAGTACAGTATAAATATATATA [XGTACX_site3421] | 10.2
CACACCATATAATATATATATATGTATATATTTATA [CACACA_negctrl_site397] | 6.58
GACTCATTAAGGATTATTCCTAATGATCAAAAGAAC [CACACA_negctrl_site515] | 6.54
ATTGAATTCCAACTGGTGCACCAGTAAGATTGAAAA [GTGCAC_site9895] | 10.1
AATATATTTATGCTCATGCACTTTTTTTTTTTTTTT [GTGCAC_site9654] | 10
AACCATTTTAAATATGCACACAGATGCACTAACACA [CACACA_site8565] | 10.5
AAAATATAGGTATGCACACACATATACTTCTGTGCA [CACACA_site1409] | 10
GTAGACTGAAACCACACACACATATATATATATATT [CACACA_site605] | 6.93
ATATAATTACATTGATGTACACGAAATGATTAACAT [XGTACX_site5183] | 6.43
ATATATATATATATTGCACACACAATTATTATTATT [CACACA_site8721] | 10.6
CCTATAAAACCATATACACACATATAAATAAAAAAA [CACACA_site7809] | 6.58
TCGTATATGGATTTTGCACACAATTATAATTTAAAT [CACACA_site868] | 10.8
TATGGTTTTAAAAAATGTACGCAAGTGCGTTAATTT [XGTACX_site3945] | 7.62
TCCTTATATTTGCACACACACACAAGAAAATGAAAA [CACACA_site6613] | 11
TTATAATATTAATGTGCACACAATTAAAATATTATA [CACACA_site2046] | 10.7
TTTCTAATTCTTAGTGGTACACAGTTCTGCTGATAT [XGTACX_site2391] | 6.09

Sequence | gcPBM binding intensity (ln)
TAAGTGCATGAGATATGTACATATATAAAATATATA [XGTACX_site3294] | 9.2
ATCCTTAATATGAACACACAAATATATTGCACATAT [CACACA_site6230] | 10.9
AAACATTAAAATAACTCACACATTTTTCTAGTCTTC [CACACA_site4612] | 6.19
ATATATATAAATATATGTACATAAATATATTTGTAA [XGTACX_site6715] | 6.71
ATCATATTTATATTGGTGCATTATGCATGAAATTTA [GTGCAC_site9571] | 10.6
ATATATATATAGTGCACACATATAAAATATATATAA [CACACA_site2745] | 10.8
AATTGTGCATTATATTGTACACGTGTTGTATATATT [XGTACX_site975] | 10.8
TATATATCAAAAATATGTACACAGAAATATATATTA [XGTACX_site6997] | 6.96
TTAATATTCCAGCTTTGTACATATATATATTATAAA [XGTACX_site7954] | 6.6
AGAGAGATGACAAAAAGATGAATAACGTTAAGGGAT [XGTACX_negctrl_site120] | 7.4
ATATATATATAGTGCACACTTAAGAATATAAAGAGG [CACACA_site1151] | 10.7
AGCATTTTTCATTTTGCACACATGTTTTATGTGTAT [CACACA_site3454] | 10.5
TTATATATTTTTTGCACACCAAAAAAGAGAATATTC [CACACA_site2730] | 10
TATTCGAACAAAAATACATGCACATATGCATAATAA [TGCATGCA_site171] | 10
TAAAGGAAATAAAAAACATGCAAATATGAAATATAT [TGCATGCA_site745] | 6.74
TAATATATTATAAACACATGCACATTAATAATAACT [TGCATGCA_site708] | 8.38
TATAATATAATATATGCACACAAATATGTATATATG [CACACA_site8664] | 9.95
TTTTATCTTTTTTTATTTTAATGTATTATTTTTATG [XGTACX_negctrl_site24] | 6.61
AAAATATTTATTACTTCACACATTATTGTATTTATA [CACACA_site5082] | 6.5
TTATTTATTTTTATATGTACACAAAAAAAAAAAAAA [XGTACX_site1459] | 6.53
AAATAAAATTTTATGTGTACGCAAAAAGTTGTAAGC [XGTACX_site8911] | 7.29
CATTATAAAAAATAAAAAAGAAATAATTGTATATGC [CACACA_negctrl_site478] | 6.62

Sequence | gcPBM binding intensity (ln)
TCATAAACATTATGCACACAAAAATAAAAAAAAATA [CACACA_site1115] | 10.2
AAAAATAGTCTTCTTGCACTTTTTAATTTATTTTAA [CACACA_negctrl_site1322] | 6.76
TAATATATGTATTGCACACCTATAACCATTATTTCT [CACACA_site1498] | 10.5
AAAATTAACGAGTGCACACATATTTAGATAAAATAC [CACACA_site2936] | 11.3
GATCCTGGTTCTTGTGGTACTTGTTCATTTGTTATA [XGTACX_site7164] | 6.69
TTGGGTATTTTGTGCGCACACACATGCAAAAAGAAA [CACACA_site8299] | 9.63
TATTCTAATTTTTAAACACACAAATATAAATAAGTA [CACACA_site3149] | 6.35
ACATTAAAAAATTGTTTGCACTATATAAAATATTAA [GTGCAC_site9728] | 8.82
TATAATGTATGTAGTGCACACCTCTATAATATATTA [CACACA_site8560] | 9.5
TATTTTGAAAAAGTTGCACACAAAATTTAAAAAAAA [CACACA_site8470] | 9.29
CATATAAAAATATATGCACACAAATAAAAAATTATA [CACACA_site9210] | 10
AAAATATAATATAATGCACACATAAAAAAAAAATCA [CACACA_site7922] | 10.2
AATCTAATATAATGCACACATAAAAAAAAAATCAAA [CACACA_site2714] | 10.2
ATAATACAAAATACATGTACAAATATTTTTCATATT [XGTACX_site1721] | 6.43
TTTGATGGTACACGTACACACCTTGCAAATATTTTT [CACACA_site4645] | 7.13
TACAAATATATAAAATGTACATATATATACATATTA [XGTACX_site3029] | 6.13
TATTGTATTTCATATTGTACTAAAAAAAAAAAAAAG [XGTACX_site6694] | 6.24
AGACCTTTAATTTGTGTGCACATAATTAGTGTACAT [GTGCAC_site9434] | 10.7
GAACACTAATAATGTTGTACACGTAATTATATATTT [XGTACX_site777] | 6.53
TTTTTTATTTTGTGCACACACATAAAAATATAAATA [CACACA_site6497] | 11.4
AGGGAATATTTTTATGCATGTGCTTACACATTACAA [TGCATGCA_site830] | 6.83
AAAAAAATTAATGTGTGTACTTAGATATAATGTTTA [XGTACX_site8862] | 6.43
